# The panel holds about 83,000 compounds, 20% with a hit somewhere; the sample as a whole holds those more often.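 A percent growth of 40 corresponds to 60% growth inhibition; 0 means no net growth; -100 means all cells died. Active threshold: below 10.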 Unmarked numbers belong to inactive results. Active and inactive are the calls of the source.
# Tests used:
# Assay in all cases: NCI-60 one-dose screen, 48 h (100 = growth as untreated, 0 = no growth, -100 = all killed)
# Conditions in all cases: 10 µM unless noted
# [1] = system: T-47D breast
# [2] = system: BT-549 breast
# [3] = system: MDA-MB-435 melanoma
# [4] = system: SW-620 colon
# [5] = system: MCF7 breast
# [6] = system: HCT-116 colon
# [7] = system: HCC-2998 colon
# [8] = system: KM12 colon
Structure (SMILES),growth [1],growth [2],growth [3],growth [4],growth [5],growth [6],growth [7],growth [8]
N=c1c(S(=O)(=O)c2ccccc2)cc2c(=O)n3ccccc3nc2n1C1CCCC1,79.8%,89.3%,108%,99.3%,93.8%,91.5%,103%,98.5%
COc1ccc(-n2c(/C=C/c3ccc(O)c(OC)c3)cc(/C=C/c3ccc(O)c(OC)c3)nc2=O)cc1,51.8%,30.9%,29.6%,29.8%,19.7%,21.1%,94.9%,42%
O=C(NO)c1ccc(Cn2c(=O)n(-c3ccccc3)c(=O)c3ccccc32)cc1,14.1%,32.4%,-64.2% (active),0.142% (active),33.2%,-53.1% (active),54.1%,-7.84% (active)
O=C1CN(c2ccccc2)C(=O)C1C(=O)Nc1ccc(Cl)c(Cl)c1 (stereo unspecified),12.7% [100 µM],23.4% [100 µM],7.79% [100 µM] (active),20.1% [100 µM],15.7% [100 µM],-19.4% [100 µM] (active),2.18% [100 µM] (active),17.2% [100 µM]
COC(=O)[C@]12CC[C@@H](C)[C@H](C)[C@@H]1C1=CC[C@@H]3[C@@]4(C)C[C@@H](OC(C)=O)[C@H](O)[C@@](C)(CO)[C@@H]4[C@H](O)C[C@@]3(C)[C@]1(C)CC2,-66.9% (active),-81.5% (active),-96.4% (active),-67.8% (active),-73.5% (active),-65.4% (active),-87.8% (active),-84.2% (active)
COC(=O)[C@]12CC[C@@H](C)[C@H](C)[C@@H]1C1=CC[C@@H]3[C@@](C)(CC#N)C4=C(C[C@@]3(C)[C@]1(C)CC2)OC[C@]4(C)C=O,-9.08% (active),-15.2% (active),3.05% (active),0.614% (active),-10.2% (active),3.7% (active),-45.3% (active),4.23% (active)
O=S(=O)(NCCNc1cc(-c2cn(-c3ccccc3)nc2-c2cccc(O)c2)ccn1)c1ccc(Cl)cc1,14.4%,50.7%,23.3%,32.8%,14.9%,20.4%,-42.8% (active),19.4%
CC(=O)O[C@H]1CC[C@@]2(C)C(=CC[C@@H]3[C@@H]2CC[C@]2(C)C(=O)N(O)C(=O)C[C@@H]32)C1,87.1%,91.9%,104%,72.6%,76%,76.3%,78.1%,71.8%
O=C(Nc1ccc(/C=C2\SC(=O)N(Cc3ccc(OC(F)(F)F)cc3)C2=O)cc1)c1ccc(Cl)c([N+](=O)[O-])c1,4.78% (active),75.3%,99.6%,2.11% (active),1.61% (active),67.5%,96.7%,53.1%
CN1CCN(c2ccc3nc(-c4[nH]ncc4Nc4ncnc5[nH]ccc45)[nH]c3c2)CC1,-3.09% (active),-41.9% (active),0.107% (active),3.78% (active),3.28% (active),2.16% (active),-23.2% (active),10.2%
COc1cccc(-c2nn(-c3ccccc3)cc2-c2ccnc(NCCNS(=O)(=O)c3ccc(C(F)(F)F)cc3)c2)c1,3.99% (active),-29.3% (active),13.2%,28.4%,11.1%,14.7%,13.7%,14.7%
NC1=C(C/C(N)=N\O)C(c2ccccc2Cl)c2c(ccc3ccccc23)O1 (stereo unspecified),84.8%,89.3%,3.52% (active),63.1%,68.5%,83.8%,97.1%,67.5%
N=C(N)c1ccc(-c2ccc(-c3cc(F)cc(F)c3)o2)nc1,86.3%,97.4%,90.9%,54.2%,66.9%,64.2%,96.5%,91.5%
Cc1cc(C=O)c(C)c2c1[nH]c1ccccc12,101%,89%,116%,101%,85.4%,90.5%,106%,108%
CN1CCN(c2nc(-c3csc(-c4cccs4)n3)cc3ccccc23)CC1,52.1%,70.4%,12.2%,9.06% (active),40.8%,46.7%,-38.2% (active),5.42% (active)
Nc1c2c(nc3ccc(Cl)cc13)CC(c1ccc(O)cc1)CC2=O (stereo unspecified),54.8%,53.3%,-38.5% (active),33.8%,25.1%,26.2%,77.9%,26.7%
CCCCCCCC(=O)SCC/C=C/[C@@H]1CC(=O)NCc2cccc(n2)CN(Cc2ccc3ccccc3c2)CC(=O)N[C@@H](C(C)C)C(=O)O1,44.5%,88.1%,37.4%,76.8%,26.5%,5.36% (active),49.5%,38.8%
